PMC7862700, “An all-to-all approach to the identification of sequence-specific readers for epigenetic DNA modifications on cytosine”

Experiments:
Test in all cases: DAPPL (digital affinity profiling via proximity ligation, sequencing); 10 mM Tris-HCl pH 7.5, 50 mM NaCl, 1 mM DTT, 4% glycerol, room temperature, 30 min; GST-TFs on glutathione beads, 16-mer random dsDNA library, 0.1% formaldehyde crosslink after washing; high values mean tight binding
Conditions in all cases: protein: recombinant; tags: N-terminal GST; dsDNA, one strand shown
[1] = target: T1, FLI1 (Homo sapiens, UniProt Q01543 1-452)
T1 sequence: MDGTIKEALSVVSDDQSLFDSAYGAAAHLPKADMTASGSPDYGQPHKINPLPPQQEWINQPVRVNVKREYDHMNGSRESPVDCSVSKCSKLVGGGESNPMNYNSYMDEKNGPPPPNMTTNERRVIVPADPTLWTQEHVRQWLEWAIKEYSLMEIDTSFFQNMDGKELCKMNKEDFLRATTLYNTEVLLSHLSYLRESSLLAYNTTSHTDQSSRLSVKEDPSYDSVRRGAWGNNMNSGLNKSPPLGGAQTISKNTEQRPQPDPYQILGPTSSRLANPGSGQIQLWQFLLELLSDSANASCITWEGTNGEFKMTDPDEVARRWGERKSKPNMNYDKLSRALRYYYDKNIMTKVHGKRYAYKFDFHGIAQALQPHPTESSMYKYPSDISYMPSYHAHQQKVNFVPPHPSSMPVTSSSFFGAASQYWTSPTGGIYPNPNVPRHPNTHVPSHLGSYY
Method in brief: (§1)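 Human transcription factors were made in yeast as GST fusions, captured on glutathione beads and barcoded with DNA. With a tag-only sample included, the pool was incubated with 200 nmole of a random double-stranded 16-mer DNA library in Tris/NaCl/DTT/glycerol buffer at room temperature for 30 min, then crosslinked with 0.1% formaldehyde after washing, ligated by proximity, amplified and sequenced. For binding signal, each hexamer's read frequency for a factor is divided by its frequency for the tag-only sample.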

[2] = target: T2, ELK1 (Homo sapiens, UniProt P19419 1-428)
T2 sequence: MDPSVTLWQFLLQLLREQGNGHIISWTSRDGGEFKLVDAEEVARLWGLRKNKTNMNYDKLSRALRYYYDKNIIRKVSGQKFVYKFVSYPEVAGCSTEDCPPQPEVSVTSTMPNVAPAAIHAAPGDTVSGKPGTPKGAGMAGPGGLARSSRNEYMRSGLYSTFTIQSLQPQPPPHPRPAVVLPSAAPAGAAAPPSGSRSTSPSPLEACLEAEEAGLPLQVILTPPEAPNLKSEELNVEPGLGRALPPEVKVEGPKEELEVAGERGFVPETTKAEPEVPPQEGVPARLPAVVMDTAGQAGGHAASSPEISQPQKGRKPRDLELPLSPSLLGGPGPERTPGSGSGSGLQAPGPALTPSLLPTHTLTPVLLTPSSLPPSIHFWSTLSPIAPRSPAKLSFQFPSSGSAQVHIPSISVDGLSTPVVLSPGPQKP
Method in brief: as §1

[3] = target: T3, GABPA (Homo sapiens, UniProt Q06546 1-454)
T3 sequence: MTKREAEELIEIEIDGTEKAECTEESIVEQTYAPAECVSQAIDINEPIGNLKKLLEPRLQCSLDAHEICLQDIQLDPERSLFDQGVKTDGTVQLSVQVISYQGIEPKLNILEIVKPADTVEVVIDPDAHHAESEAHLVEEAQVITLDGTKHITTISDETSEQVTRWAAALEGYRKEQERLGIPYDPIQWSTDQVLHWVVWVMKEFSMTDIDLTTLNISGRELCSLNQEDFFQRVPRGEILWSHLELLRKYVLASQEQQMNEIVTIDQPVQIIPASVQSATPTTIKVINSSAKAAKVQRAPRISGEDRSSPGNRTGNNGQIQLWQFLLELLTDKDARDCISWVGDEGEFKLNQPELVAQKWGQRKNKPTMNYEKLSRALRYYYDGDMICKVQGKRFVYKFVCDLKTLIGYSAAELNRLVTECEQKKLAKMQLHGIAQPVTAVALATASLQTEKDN
Method in brief: as §1

[4] = target: T4, ERG (Homo sapiens, UniProt P11308 1-479)
T4 sequence: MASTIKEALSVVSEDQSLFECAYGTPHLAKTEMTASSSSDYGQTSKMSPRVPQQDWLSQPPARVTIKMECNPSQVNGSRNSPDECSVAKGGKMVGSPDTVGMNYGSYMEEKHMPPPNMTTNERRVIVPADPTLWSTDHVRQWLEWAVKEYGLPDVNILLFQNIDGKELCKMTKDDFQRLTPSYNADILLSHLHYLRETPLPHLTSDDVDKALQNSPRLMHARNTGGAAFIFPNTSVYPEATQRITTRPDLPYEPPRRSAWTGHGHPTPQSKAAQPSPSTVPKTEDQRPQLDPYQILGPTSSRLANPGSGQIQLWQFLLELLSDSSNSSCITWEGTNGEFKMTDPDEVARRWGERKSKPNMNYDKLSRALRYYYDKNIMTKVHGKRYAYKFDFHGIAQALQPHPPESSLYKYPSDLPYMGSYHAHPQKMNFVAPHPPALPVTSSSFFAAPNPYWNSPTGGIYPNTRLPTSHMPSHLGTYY
Method in brief: as §1

[5] = target: ELF1 (Homo sapiens, UniProt P32519 1-619)
Chain of ELF1 (P32519 whole entry): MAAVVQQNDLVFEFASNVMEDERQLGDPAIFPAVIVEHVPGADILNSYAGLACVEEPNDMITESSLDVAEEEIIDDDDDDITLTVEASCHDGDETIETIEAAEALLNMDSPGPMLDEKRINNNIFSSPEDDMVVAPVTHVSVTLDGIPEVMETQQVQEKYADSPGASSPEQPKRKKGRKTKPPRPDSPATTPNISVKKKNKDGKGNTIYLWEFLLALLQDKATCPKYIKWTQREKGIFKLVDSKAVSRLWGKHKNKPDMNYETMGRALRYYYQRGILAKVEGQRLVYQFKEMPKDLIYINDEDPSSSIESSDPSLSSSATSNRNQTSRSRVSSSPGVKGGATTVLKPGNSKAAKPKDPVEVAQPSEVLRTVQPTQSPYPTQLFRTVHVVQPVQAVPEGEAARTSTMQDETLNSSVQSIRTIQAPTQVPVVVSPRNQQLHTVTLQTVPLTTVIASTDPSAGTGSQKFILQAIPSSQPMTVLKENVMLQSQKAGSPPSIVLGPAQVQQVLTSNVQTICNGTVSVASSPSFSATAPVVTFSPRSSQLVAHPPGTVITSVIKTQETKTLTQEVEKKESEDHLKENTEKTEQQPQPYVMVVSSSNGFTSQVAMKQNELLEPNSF
Method in brief: as §1

[6] = target: T5, EHF (Homo sapiens, UniProt Q9NZC4 1-300)
T5 sequence: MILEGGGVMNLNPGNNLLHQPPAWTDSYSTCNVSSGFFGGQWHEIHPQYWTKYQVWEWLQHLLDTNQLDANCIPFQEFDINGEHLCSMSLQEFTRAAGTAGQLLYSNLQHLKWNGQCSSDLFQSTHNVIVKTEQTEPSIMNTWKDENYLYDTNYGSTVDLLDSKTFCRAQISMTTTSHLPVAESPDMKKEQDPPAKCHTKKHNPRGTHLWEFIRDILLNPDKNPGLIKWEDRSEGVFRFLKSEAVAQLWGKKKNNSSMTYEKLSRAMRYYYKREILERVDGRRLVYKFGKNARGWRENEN
Method in brief: as §1

[7] = target: SPI1 (Homo sapiens, UniProt P17947 1-270)
Method in brief: as §1

[8] = target: SPIB (Homo sapiens, UniProt Q01892 1-262)
Chain of SPIB (Q01892 whole entry): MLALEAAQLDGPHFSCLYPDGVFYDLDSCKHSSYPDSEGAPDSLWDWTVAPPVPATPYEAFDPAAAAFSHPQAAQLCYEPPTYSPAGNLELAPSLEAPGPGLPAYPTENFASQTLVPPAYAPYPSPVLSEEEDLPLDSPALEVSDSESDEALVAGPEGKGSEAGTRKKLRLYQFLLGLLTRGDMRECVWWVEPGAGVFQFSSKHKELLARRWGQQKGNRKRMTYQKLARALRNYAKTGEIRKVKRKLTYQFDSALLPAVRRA
Method in brief: as §1

[9] = target: T6, ELK3 (Homo sapiens, UniProt P41970 1-407)
T6 sequence: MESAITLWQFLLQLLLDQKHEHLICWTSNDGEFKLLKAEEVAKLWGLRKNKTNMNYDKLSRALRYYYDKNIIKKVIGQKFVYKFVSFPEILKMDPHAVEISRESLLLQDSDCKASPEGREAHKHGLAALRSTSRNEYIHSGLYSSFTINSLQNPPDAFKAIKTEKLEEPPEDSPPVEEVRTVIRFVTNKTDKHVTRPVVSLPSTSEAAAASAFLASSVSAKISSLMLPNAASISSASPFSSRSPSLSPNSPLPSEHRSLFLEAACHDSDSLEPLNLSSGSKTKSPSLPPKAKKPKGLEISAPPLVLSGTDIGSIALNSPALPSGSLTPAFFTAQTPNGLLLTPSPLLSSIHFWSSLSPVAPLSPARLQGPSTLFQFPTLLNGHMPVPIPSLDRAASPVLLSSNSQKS
Method in brief: as §1

[10] = target: T7, FEV (Homo sapiens, UniProt Q99581 1-238)
T7 sequence: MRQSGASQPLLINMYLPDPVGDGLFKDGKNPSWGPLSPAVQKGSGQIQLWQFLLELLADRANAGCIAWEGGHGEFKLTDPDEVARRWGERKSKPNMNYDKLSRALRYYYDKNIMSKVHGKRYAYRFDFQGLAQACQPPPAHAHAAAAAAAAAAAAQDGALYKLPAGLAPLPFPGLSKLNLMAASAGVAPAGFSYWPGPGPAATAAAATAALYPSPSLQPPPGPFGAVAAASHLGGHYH
Method in brief: as §1

[11] = target: ETV5 (Homo sapiens, UniProt P41161 1-510)
Chain of ETV5 (P41161 whole entry): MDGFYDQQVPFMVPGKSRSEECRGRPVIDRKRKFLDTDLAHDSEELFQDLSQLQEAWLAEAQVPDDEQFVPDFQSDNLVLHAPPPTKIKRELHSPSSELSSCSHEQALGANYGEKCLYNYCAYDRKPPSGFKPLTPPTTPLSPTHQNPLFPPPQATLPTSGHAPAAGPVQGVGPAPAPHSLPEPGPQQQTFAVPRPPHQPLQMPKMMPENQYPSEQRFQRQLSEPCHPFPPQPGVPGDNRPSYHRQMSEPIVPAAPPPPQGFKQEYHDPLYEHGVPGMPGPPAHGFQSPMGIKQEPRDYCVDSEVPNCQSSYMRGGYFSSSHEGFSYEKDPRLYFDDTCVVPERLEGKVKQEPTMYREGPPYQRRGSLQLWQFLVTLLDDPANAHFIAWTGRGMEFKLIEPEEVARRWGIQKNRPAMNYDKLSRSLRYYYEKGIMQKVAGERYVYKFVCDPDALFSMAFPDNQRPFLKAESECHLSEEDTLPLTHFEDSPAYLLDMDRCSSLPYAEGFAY
Method in brief: as §1

[12] = target: T8, SPIC (Homo sapiens, UniProt Q8N5J4 1-248)
T8 sequence: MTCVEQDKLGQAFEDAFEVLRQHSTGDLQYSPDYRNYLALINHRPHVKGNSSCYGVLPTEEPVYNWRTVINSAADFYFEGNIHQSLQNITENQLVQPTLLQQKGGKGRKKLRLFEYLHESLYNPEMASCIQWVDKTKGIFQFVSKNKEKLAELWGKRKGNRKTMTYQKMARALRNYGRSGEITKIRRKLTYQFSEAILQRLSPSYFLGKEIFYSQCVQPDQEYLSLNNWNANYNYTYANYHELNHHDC
Method in brief: as §1

[13] = target: ELF4 (Homo sapiens, UniProt Q99607 1-663)
Chain of ELF4 (Q99607 whole entry): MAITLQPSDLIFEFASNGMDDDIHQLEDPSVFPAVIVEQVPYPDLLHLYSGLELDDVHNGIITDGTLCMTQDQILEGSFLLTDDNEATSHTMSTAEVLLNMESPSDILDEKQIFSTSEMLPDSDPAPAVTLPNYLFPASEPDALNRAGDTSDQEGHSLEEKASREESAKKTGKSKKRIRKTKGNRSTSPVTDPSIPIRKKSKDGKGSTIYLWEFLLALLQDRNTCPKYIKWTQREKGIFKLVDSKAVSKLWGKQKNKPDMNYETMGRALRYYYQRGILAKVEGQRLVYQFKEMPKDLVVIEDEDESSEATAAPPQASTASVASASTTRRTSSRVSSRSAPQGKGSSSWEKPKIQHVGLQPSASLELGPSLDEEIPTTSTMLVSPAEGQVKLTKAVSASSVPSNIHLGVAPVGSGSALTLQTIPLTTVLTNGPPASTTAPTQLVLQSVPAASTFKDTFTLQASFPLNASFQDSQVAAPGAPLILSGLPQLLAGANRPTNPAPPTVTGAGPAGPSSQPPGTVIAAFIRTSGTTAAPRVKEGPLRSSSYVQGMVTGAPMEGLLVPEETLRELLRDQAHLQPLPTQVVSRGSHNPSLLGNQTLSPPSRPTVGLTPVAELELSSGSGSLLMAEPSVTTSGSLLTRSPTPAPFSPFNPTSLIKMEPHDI
Method in brief: as §1

[14] = target: T9, ELK4 (Homo sapiens, UniProt P28324-2 1-405)
T9 sequence: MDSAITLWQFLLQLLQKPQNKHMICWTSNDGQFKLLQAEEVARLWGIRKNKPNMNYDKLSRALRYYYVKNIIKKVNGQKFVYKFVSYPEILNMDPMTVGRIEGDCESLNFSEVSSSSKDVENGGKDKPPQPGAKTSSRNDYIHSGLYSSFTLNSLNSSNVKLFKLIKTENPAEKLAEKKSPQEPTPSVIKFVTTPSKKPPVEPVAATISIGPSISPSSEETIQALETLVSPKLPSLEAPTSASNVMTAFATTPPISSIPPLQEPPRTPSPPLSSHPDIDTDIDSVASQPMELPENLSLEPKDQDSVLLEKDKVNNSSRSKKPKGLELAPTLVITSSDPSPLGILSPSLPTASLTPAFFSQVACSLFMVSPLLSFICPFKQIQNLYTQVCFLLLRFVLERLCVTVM
Method in brief: as §1

[15] = target: T10, ETV2 (Homo sapiens, UniProt O00321 1-342)
T10 sequence: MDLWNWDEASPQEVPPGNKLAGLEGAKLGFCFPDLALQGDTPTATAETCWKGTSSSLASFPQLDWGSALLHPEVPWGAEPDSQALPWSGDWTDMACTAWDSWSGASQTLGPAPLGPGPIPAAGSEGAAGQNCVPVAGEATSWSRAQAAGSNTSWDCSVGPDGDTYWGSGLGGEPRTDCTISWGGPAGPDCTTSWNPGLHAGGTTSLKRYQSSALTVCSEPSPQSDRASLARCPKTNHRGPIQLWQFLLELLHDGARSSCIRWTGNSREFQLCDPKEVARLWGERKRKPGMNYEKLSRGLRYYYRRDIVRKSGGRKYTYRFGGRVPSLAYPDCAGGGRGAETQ
Method in brief: as §1

[16] = target: T11, ELF3 (Homo sapiens, UniProt P78545 1-371)
T11 sequence: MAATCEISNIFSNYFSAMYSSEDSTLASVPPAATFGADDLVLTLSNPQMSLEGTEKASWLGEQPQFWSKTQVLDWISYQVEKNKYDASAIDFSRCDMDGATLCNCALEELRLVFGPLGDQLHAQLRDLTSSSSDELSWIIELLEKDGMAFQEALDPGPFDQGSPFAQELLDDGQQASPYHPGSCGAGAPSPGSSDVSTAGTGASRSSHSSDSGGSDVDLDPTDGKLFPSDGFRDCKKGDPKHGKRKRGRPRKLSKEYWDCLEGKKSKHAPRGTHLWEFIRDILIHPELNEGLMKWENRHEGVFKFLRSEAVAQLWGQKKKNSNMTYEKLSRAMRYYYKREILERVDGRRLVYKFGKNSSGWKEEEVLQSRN
Method in brief: as §1

[17] = target: CRX (Homo sapiens, UniProt O43186 1-299)
Chain of CRX (O43186 whole entry): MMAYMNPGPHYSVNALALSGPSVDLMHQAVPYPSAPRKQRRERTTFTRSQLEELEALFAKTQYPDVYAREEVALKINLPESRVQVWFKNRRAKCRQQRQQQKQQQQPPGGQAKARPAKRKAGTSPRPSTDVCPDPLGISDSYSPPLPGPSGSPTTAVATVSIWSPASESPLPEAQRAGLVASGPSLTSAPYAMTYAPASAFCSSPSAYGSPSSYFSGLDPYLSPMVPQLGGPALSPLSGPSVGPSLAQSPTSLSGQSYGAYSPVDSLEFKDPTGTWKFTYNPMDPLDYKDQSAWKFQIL
Method in brief: as §1

[18] = target: ETV1 (Homo sapiens, UniProt P50549 1-477)
Chain of ETV1 (P50549 whole entry): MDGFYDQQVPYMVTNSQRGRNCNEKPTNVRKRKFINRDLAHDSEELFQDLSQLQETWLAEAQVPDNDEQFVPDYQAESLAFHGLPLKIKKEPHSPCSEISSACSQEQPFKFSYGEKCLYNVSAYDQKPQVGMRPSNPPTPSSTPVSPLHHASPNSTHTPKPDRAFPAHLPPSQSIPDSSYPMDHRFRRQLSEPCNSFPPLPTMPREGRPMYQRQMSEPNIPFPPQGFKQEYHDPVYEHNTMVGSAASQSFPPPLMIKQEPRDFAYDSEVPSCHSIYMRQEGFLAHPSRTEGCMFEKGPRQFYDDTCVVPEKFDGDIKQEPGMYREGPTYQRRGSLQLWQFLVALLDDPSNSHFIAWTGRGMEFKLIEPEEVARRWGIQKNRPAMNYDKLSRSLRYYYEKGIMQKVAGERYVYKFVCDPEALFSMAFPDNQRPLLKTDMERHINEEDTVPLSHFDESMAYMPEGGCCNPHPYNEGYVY
Method in brief: as §1

Sequence	binding signal [1]	binding signal [2]	binding signal [3]	binding signal [4]	binding signal [5]	binding signal [6]	binding signal [7]	binding signal [8]	binding signal [9]	binding signal [10]	binding signal [11]	binding signal [12]	binding signal [13]	binding signal [14]	binding signal [15]	binding signal [16]	binding signal [17]	binding signal [18]
CCCCTG	1.22 fold enrichment (6-mer frequency, TF over GST control)	1.23 fold enrichment (6-mer frequency, TF over GST control)	1.26 fold enrichment (6-mer frequency, TF over GST control)	1.18 fold enrichment (6-mer frequency, TF over GST control)	1.22 fold enrichment (6-mer frequency, TF over GST control)	1.17 fold enrichment (6-mer frequency, TF over GST control)	1.25 fold enrichment (6-mer frequency, TF over GST control)	1.1 fold enrichment (6-mer frequency, TF over GST control)	1.27 fold enrichment (6-mer frequency, TF over GST control)	1.18 fold enrichment (6-mer frequency, TF over GST control)	1.22 fold enrichment (6-mer frequency, TF over GST control)	1.16 fold enrichment (6-mer frequency, TF over GST control)	1.21 fold enrichment (6-mer frequency, TF over GST control)	1.46 fold enrichment (6-mer frequency, TF over GST control)	1.03 fold enrichment (6-mer frequency, TF over GST control)	1.21 fold enrichment (6-mer frequency, TF over GST control)	1.07 fold enrichment (6-mer frequency, TF over GST control)	1.24 fold enrichment (6-mer frequency, TF over GST control)
TACAGG	1.32 fold enrichment (6-mer frequency, TF over GST control)	1.16 fold enrichment (6-mer frequency, TF over GST control)	1.21 fold enrichment (6-mer frequency, TF over GST control)	1.22 fold enrichment (6-mer frequency, TF over GST control)	1.13 fold enrichment (6-mer frequency, TF over GST control)	1.17 fold enrichment (6-mer frequency, TF over GST control)	1.12 fold enrichment (6-mer frequency, TF over GST control)	1.2 fold enrichment (6-mer frequency, TF over GST control)	1.03 fold enrichment (6-mer frequency, TF over GST control)	1.23 fold enrichment (6-mer frequency, TF over GST control)	1.24 fold enrichment (6-mer frequency, TF over GST control)	1.2 fold enrichment (6-mer frequency, TF over GST control)	1.14 fold enrichment (6-mer frequency, TF over GST control)	1.26 fold enrichment (6-mer frequency, TF over GST control)	1.15 fold enrichment (6-mer frequency, TF over GST control)	1.15 fold enrichment (6-mer frequency, TF over GST control)	1.08 fold enrichment (6-mer frequency, TF over GST control)	1.15 fold enrichment (6-mer frequency, TF over GST control)
